# About 79,000 compounds went through this panel and 15% of them were active in at least one assay; those are over-represented in the sample as a whole. A number with no mark means an inactive call. Activity calls are given as the source filed them. Rule as the data show it: active = growth inhibition above about 70%; inactive = the rest.
# Columns and labels:
# [1] = NCI Yeast Anticancer Drug Screen. Data for the rad52 strain (AID 147);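 also: 0% = growth of vehicle-treated control cultures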; conditions: S. cerevisiae rad52 mutant growth inhibition, hits give high values
# Procedure, shortened: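 Measured: yeast growth inhibition. System: strain with a defined DNA damage repair alteration. Reference: vehicle-treated control cultures.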
# [2] = NCI Yeast Anticancer Drug Screen. Data for the wt1 strain (AID 149);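 also: 0% = growth of vehicle-treated wt1 cultures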; conditions: S. cerevisiae wt1 strain (SPY 50644) growth inhibition, hits give high values
# Procedure, shortened: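 Using yeast strain wt1, compound-induced growth inhibition was determined against vehicle-treated cultures.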
# [3] = NCI Yeast Anticancer Drug Screen. Data for the rad50EPP+ strain (AID 151);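 also: 0% = growth of vehicle-treated control cultures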; conditions: S. cerevisiae rad50 mutant strain, hits give high values
# Procedure, shortened: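 One strain with a rad50 alteration (rad50EPP+) was compound-treated, its growth then compared to that of vehicle controls.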
# [4] = NCI Yeast Anticancer Drug Screen. Data for the mgt1 strain (AID 153); conditions: S. cerevisiae mgt1 mutant growth inhibition, hits give high values
# Procedure, shortened: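 After exposure of the mgt1 yeast mutant to compound, growth was measured and reported as inhibition compared with vehicle controls.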
# [5] = NCI Yeast Anticancer Drug Screen. Data for the rad50 strain (AID 155);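 also: 0% = growth of vehicle-only cultures of the same strain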; conditions: S. cerevisiae rad50 strain growth inhibition, hits give high values
# Procedure, shortened: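 Relative growth inhibition (compound vs vehicle) was measured in yeast with a defined repair-gene alteration.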
# [6] = NCI Yeast Anticancer Drug Screen. Data for the mec2-1 strain (AID 157); conditions: S. cerevisiae mec2-1 strain, hits give high values
# Procedure, shortened: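 Test agents were screened against the mec2-1 yeast strain, with defined DNA repair or cell cycle alteration. Growth was scored as inhibition against vehicle-only controls.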
# [7] = NCI Yeast Anticancer Drug Screen. Data for the rad14 strain (AID 159);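 also: 0% = growth of vehicle-treated control cultures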; conditions: S. cerevisiae rad14 strain growth inhibition, hits give high values
# Procedure, shortened: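 Screen for anticancer potential: a yeast strain altered in DNA damage repair is grown with compound, and reduced growth is quantified against vehicle controls.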
# [8] = NCI Yeast Anticancer Drug Screen. Data for the sgs1 mgt1 strain (AID 161);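 also: 0% = growth of cultures given vehicle only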; conditions: S. cerevisiae sgs1 mgt1 strain, hits give high values
# Procedure, shortened: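 Genetically altered yeast, compound exposure, growth inhibition relative to vehicle.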
# [9] = NCI Yeast Anticancer Drug Screen. Data for the CLN2oe strain (AID 163);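 also: 0% = growth of vehicle-only control cultures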; conditions: S. cerevisiae CLN2oe strain, hits give high values
# Procedure, shortened: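 Here, growth inhibition in a cell-cycle-altered yeast strain after compound exposure was quantified against vehicle control growth.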
# [10] = NCI Yeast Anticancer Drug Screen. Data for the cln2 rad14 strain (AID 165);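 also: 0% = growth equal to vehicle treated cultures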; conditions: S. cerevisiae cln2 rad14 strain, hits give high values
# Procedure, shortened: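 Growth of compound-exposed yeast (cln2 rad14 genotype) measured and expressed as inhibition relative to vehicle.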
# [11] = NCI Yeast Anticancer Drug Screen. Data for the bub3 strain (AID 167); conditions: S. cerevisiae bub3 mutant strain, hits give high values
# Procedure, shortened: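 Screening used yeast with an engineered genetic alteration affecting cell cycle control. Compound-exposed cultures were compared with vehicle cultures, and reduced growth was taken as inhibition.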
# [12] = NCI Yeast Anticancer Drug Screen. Data for the wt2 strain (AID 169);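 also: 0% = growth of vehicle-treated yeast cultures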; conditions: S. cerevisiae wt2 strain growth inhibition, hits give high values
# Procedure, shortened: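 Genetically defined yeast strains from a DNA-repair/cell-cycle panel were used. Compound-exposed yeast growth was measured, and the inhibition was calculated relative to vehicle treatment.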
# [13] = NCI Yeast Anticancer Drug Screen. Data for the mlh1 strain (AID 171);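 also: 0% = growth of vehicle-treated control cultures of the same strain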; conditions: S. cerevisiae mlh1 strain growth inhibition, hits give high values
# Procedure, shortened: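 Here the genetically defined yeast mutant is grown with each compound, and the extent to which its growth falls below that of vehicle-exposed cells is reported.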
# [14] = NCI Yeast Anticancer Drug Screen. Data for the sgs1 strain (AID 173);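 also: 0% = growth of vehicle-only control cultures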; conditions: S. cerevisiae sgs1 mutant, hits give high values
# Procedure, shortened: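 Relative growth inhibition, referenced to vehicle, was determined in a yeast strain with a defined alteration affecting DNA damage repair or cell cycle control after compound exposure.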
# [15] = NCI Yeast Anticancer Drug Screen. Data for the mlh1 rad18 strain (AID 175); conditions: S. cerevisiae mlh1 rad18 strain growth inhibition, hits give high values
# Procedure, shortened: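 In this whole-cell yeast screen, a strain with altered DNA damage repair is challenged with compound, and its growth is measured against matched vehicle-treated controls.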
# [16] = NCI Yeast Anticancer Drug Screen. Data for the rad18 strain (AID 177); conditions: S. cerevisiae rad18 mutant growth inhibition, hits give high values
# Procedure, shortened: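 Screen uses a yeast strain with a defined lesion in DNA damage repair; compound effect is read as loss of growth compared to untreated vehicle cultures.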
# [17] = at 5.0 µM (retest, dose inferred, filed as 0.5)
# [18] = at 50.0 µM (retest, dose inferred, filed as 5.0)
smiles,measurement,setting,value
O=[N+]([O-])c1ccc2[nH]c3c(-c4ccccc4)nccc3c2c1,growth inhibition,[1]; at 1.2 µM,-1%
same,growth inhibition,[1]; at 3.7 µM,8%
same,growth inhibition,[1]; at 11.0 µM,96% (active)
same,growth inhibition,[1]; at 33.0 µM,97% (active)
same,growth inhibition,[1]; at 100.0 µM,97% (active)
same,growth inhibition,[2]; at 1.2 µM,-4%
same,growth inhibition,[2]; at 3.7 µM,-8%
same,growth inhibition,[2]; at 11.0 µM,87% (active)
same,growth inhibition,[2]; at 33.0 µM,94% (active)
same,growth inhibition,[2]; at 100.0 µM,92% (active)
same,growth inhibition,[3]; at 1.2 µM,20%
same,growth inhibition,[3]; at 3.7 µM,43%
same,growth inhibition,[3]; at 11.0 µM,68%
same,growth inhibition,[3]; at 33.0 µM,79% (active)
same,growth inhibition,[3]; at 100.0 µM,79% (active)
same,growth inhibition,[4]; at 1.2 µM,-2%
same,growth inhibition,[4]; at 3.7 µM,-4%
same,growth inhibition,[4]; at 11.0 µM,94% (active)
same,growth inhibition,[4]; at 33.0 µM,97% (active)
same,growth inhibition,[4]; at 100.0 µM,97% (active)
same,growth inhibition,[5]; at 1.2 µM,-3%
same,growth inhibition,[5]; at 3.7 µM,2%
same,growth inhibition,[5]; [17],10%
same,growth inhibition,[5]; at 11.0 µM,92% (active)
same,growth inhibition,[5]; at 33.0 µM,96% (active)
same,growth inhibition,[5]; [18],96% (active)
same,growth inhibition,[5]; at 50.0 µM,98.8% (active)
same,growth inhibition,[5]; at 100.0 µM,96% (active)
same,growth inhibition,[6]; at 1.2 µM,-4%
same,growth inhibition,[6]; at 3.7 µM,-6%
same,growth inhibition,[6]; [17],-5%
same,growth inhibition,[6]; at 11.0 µM,96% (active)
same,growth inhibition,[6]; at 33.0 µM,98% (active)
same,growth inhibition,[6]; [18],97% (active)
same,growth inhibition,[6]; at 50.0 µM,91.2% (active)
same,growth inhibition,[6]; at 100.0 µM,98% (active)
same,growth inhibition,[7]; at 1.2 µM,-1%
same,growth inhibition,[7]; at 3.7 µM,-1%
same,growth inhibition,[7]; at 11.0 µM,85% (active)
same,growth inhibition,[7]; at 33.0 µM,96% (active)
same,growth inhibition,[7]; at 100.0 µM,95% (active)
same,growth inhibition,[8]; [17],10%
same,growth inhibition,[8]; [18],98% (active)
same,growth inhibition,[8]; at 50.0 µM,93% (active)
same,growth inhibition,[9]; at 1.2 µM,-8%
same,growth inhibition,[9]; at 3.7 µM,38%
same,growth inhibition,[9]; at 11.0 µM,96% (active)
same,growth inhibition,[9]; at 33.0 µM,96% (active)
same,growth inhibition,[9]; at 100.0 µM,96% (active)
same,growth inhibition,[10]; [17],-10%
same,growth inhibition,[10]; [18],96% (active)
same,growth inhibition,[10]; at 50.0 µM,98.3% (active)
same,growth inhibition,[11]; at 1.2 µM,10%
same,growth inhibition,[11]; at 3.7 µM,90% (active)
same,growth inhibition,[11]; [17],52%
same,growth inhibition,[11]; at 11.0 µM,96% (active)
same,growth inhibition,[11]; at 33.0 µM,97% (active)
same,growth inhibition,[11]; [18],97% (active)
same,growth inhibition,[11]; at 50.0 µM,98.8% (active)
same,growth inhibition,[11]; at 100.0 µM,96% (active)
same,growth inhibition,[12]; at 1.2 µM,0%
same,growth inhibition,[12]; at 3.7 µM,43%
same,growth inhibition,[12]; at 11.0 µM,96% (active)
same,growth inhibition,[12]; at 33.0 µM,98% (active)
same,growth inhibition,[12]; at 100.0 µM,98% (active)
same,growth inhibition,[13]; at 1.2 µM,-2%
same,growth inhibition,[13]; at 3.7 µM,15%
same,growth inhibition,[13]; at 11.0 µM,96% (active)
same,growth inhibition,[13]; at 33.0 µM,97% (active)
same,growth inhibition,[13]; at 100.0 µM,97% (active)
same,growth inhibition,[14]; at 1.2 µM,-12%
same,growth inhibition,[14]; at 3.7 µM,0%
same,growth inhibition,[14]; at 11.0 µM,93% (active)
same,growth inhibition,[14]; at 33.0 µM,97% (active)
same,growth inhibition,[14]; at 100.0 µM,96% (active)
same,growth inhibition,[15]; [17],3%
same,growth inhibition,[15]; [18],96% (active)
same,growth inhibition,[15]; at 50.0 µM,97.8% (active)
same,growth inhibition,[16]; at 1.2 µM,-1%
same,growth inhibition,[16]; at 3.7 µM,-4%
same,growth inhibition,[16]; at 11.0 µM,95% (active)
same,growth inhibition,[16]; at 33.0 µM,96% (active)
same,growth inhibition,[16]; at 100.0 µM,97% (active)
O=C(c1ccccc1)[C@H]1Nc2ccc(Cl)cc2[C@H]2OCCC[C@@H]12,growth inhibition,[1]; at 1.2 µM,-16%
same,growth inhibition,[1]; at 3.7 µM,-40%
same,growth inhibition,[1]; at 11.0 µM,-19%
same,growth inhibition,[1]; at 33.0 µM,22%
same,growth inhibition,[1]; at 100.0 µM,86% (active)
same,growth inhibition,[2]; at 1.2 µM,-7%
same,growth inhibition,[2]; at 3.7 µM,-6%
same,growth inhibition,[2]; at 11.0 µM,-2%
same,growth inhibition,[2]; at 33.0 µM,24%
same,growth inhibition,[2]; at 100.0 µM,88% (active)
same,growth inhibition,[3]; at 1.2 µM,-16%
same,growth inhibition,[3]; at 3.7 µM,-20%
same,growth inhibition,[3]; at 11.0 µM,-25%
same,growth inhibition,[3]; at 33.0 µM,-2%
same,growth inhibition,[3]; at 100.0 µM,14%
same,growth inhibition,[4]; at 1.2 µM,-19%
same,growth inhibition,[4]; at 3.7 µM,-23%
same,growth inhibition,[4]; at 11.0 µM,-39%
same,growth inhibition,[4]; at 33.0 µM,32%
same,growth inhibition,[4]; at 100.0 µM,88% (active)
same,growth inhibition,[5]; at 1.2 µM,-2%
same,growth inhibition,[5]; at 3.7 µM,-2%
same,growth inhibition,[5]; [17],7%
same,growth inhibition,[5]; at 11.0 µM,-6%
same,growth inhibition,[5]; at 33.0 µM,33%
same,growth inhibition,[5]; [18],4%
same,growth inhibition,[5]; at 50.0 µM,67.2%
same,growth inhibition,[5]; at 100.0 µM,91% (active)
same,growth inhibition,[6]; at 1.2 µM,-23%
same,growth inhibition,[6]; at 3.7 µM,-25%
same,growth inhibition,[6]; [17],-13%
same,growth inhibition,[6]; at 11.0 µM,-25%
same,growth inhibition,[6]; at 33.0 µM,-6%
same,growth inhibition,[6]; [18],49%
same,growth inhibition,[6]; at 50.0 µM,12.9%
same,growth inhibition,[6]; at 100.0 µM,90% (active)
same,growth inhibition,[7]; at 1.2 µM,-40%
same,growth inhibition,[7]; at 3.7 µM,-23%
same,growth inhibition,[7]; at 11.0 µM,-41%
same,growth inhibition,[7]; at 33.0 µM,31%
same,growth inhibition,[7]; at 100.0 µM,83% (active)
same,growth inhibition,[8]; [17],-18%
same,growth inhibition,[8]; [18],33%
same,growth inhibition,[8]; at 50.0 µM,40.5%
same,growth inhibition,[9]; at 1.2 µM,-14%
same,growth inhibition,[9]; at 3.7 µM,2%
same,growth inhibition,[9]; at 11.0 µM,-10%
same,growth inhibition,[9]; at 33.0 µM,23%
same,growth inhibition,[9]; at 100.0 µM,85% (active)
same,growth inhibition,[10]; [17],33%
same,growth inhibition,[10]; [18],44%
same,growth inhibition,[10]; at 50.0 µM,32.6%
same,growth inhibition,[11]; at 1.2 µM,-22%
same,growth inhibition,[11]; at 3.7 µM,-7%
same,growth inhibition,[11]; [17],12%
same,growth inhibition,[11]; at 11.0 µM,34%
same,growth inhibition,[11]; at 33.0 µM,86% (active)
same,growth inhibition,[11]; [18],93% (active)
same,growth inhibition,[11]; at 50.0 µM,82.5% (active)
same,growth inhibition,[11]; at 100.0 µM,95% (active)
same,growth inhibition,[12]; at 1.2 µM,-15%
same,growth inhibition,[12]; at 3.7 µM,-15%
same,growth inhibition,[12]; at 11.0 µM,-16%
same,growth inhibition,[12]; at 33.0 µM,17%
same,growth inhibition,[12]; at 100.0 µM,81% (active)
same,growth inhibition,[13]; at 1.2 µM,-19%
same,growth inhibition,[13]; at 3.7 µM,-31%
same,growth inhibition,[13]; at 11.0 µM,-34%
same,growth inhibition,[13]; at 33.0 µM,32%
same,growth inhibition,[13]; at 100.0 µM,91% (active)
same,growth inhibition,[14]; at 1.2 µM,7%
same,growth inhibition,[14]; at 3.7 µM,11%
same,growth inhibition,[14]; at 11.0 µM,18%
same,growth inhibition,[14]; at 33.0 µM,57%
same,growth inhibition,[14]; at 100.0 µM,94% (active)
same,growth inhibition,[15]; [17],-24%
same,growth inhibition,[15]; [18],1%
same,growth inhibition,[15]; at 50.0 µM,25.9%
same,growth inhibition,[16]; at 1.2 µM,-13%
same,growth inhibition,[16]; at 3.7 µM,-11%
same,growth inhibition,[16]; at 11.0 µM,-10%
same,growth inhibition,[16]; at 33.0 µM,31%
same,growth inhibition,[16]; at 100.0 µM,92% (active)

# From PubChem BioAssay (NCI)
